{
  "source": "ChEMBL document CHEMBL4513216",
  "about": "“Probing the Open Global Health Chemical Diversity Library for Multistage-Active Starting Points for Next-Generation Antimalarials” (ACS Infect Dis, 2020)",
  "note": "Out of some 69,000 compounds screened, about 8,600 (12%) showed an effect of 50% or more. What follows is part of a selection rich in strong results, with near analogues and random picks from the rest.",
  "data": [
    {"system": "Plasmodium berghei", "assay": "Screen against P. berghei liver stage (PbLuc), transformed with Luciferase, at 10uM", "assay_type": "functional, HepG2", "details": "tested at 10 uM", "units": {"INHIBITION": "%"}, "values": [
      {"smiles": "Cn1c(N)nnc1SCc1c(F)cccc1Br", "INHIBITION": 55.4},
      {"smiles": "COCCNC(=O)[C@H]1C[C@@H]2CCN(CCc3ccccc3)C[C@H]2O1", "INHIBITION": 59},
      {"smiles": "N#Cc1cccc(C(=O)N2CC[C@H]3[C@H]2CCN3CC2CCOCC2)c1", "INHIBITION": 34.6},
      {"smiles": "COc1cc(CNCC(O)c2ccc(C)cc2)cc2c1OCCO2", "note": "(centres undefined)", "INHIBITION": 21.8},
      {"smiles": "COCCN1C(=O)[C@@H]2CC[C@H]1CN(C(=O)CCc1n[nH]c(C)c1C)C2", "INHIBITION": 34.9},
      {"smiles": "Fc1ccc(-c2cnc(C3CCCN3)cn2)cc1", "note": "(centres undefined)", "INHIBITION": 27},
      {"smiles": "Cc1nc(C2CCCN(C(=O)c3cccc4c3OCO4)C2)sc1C", "note": "(centres undefined)", "INHIBITION": 40},
      {"smiles": "CCn1ncnc1C1CC(=O)NCc2nc(N)sc21", "note": "(centres undefined)", "INHIBITION": 19.7},
      {"smiles": "CN(C)c1nccc(-c2c[nH][nH]c2=O)n1", "INHIBITION": 42.6},
      {"smiles": "Cc1cnn(CC2CN(CC(=O)Nc3ccncc3)CCO2)c1", "note": "(centres undefined)", "INHIBITION": 11.2},
      {"smiles": "Cc1ccc(CN2CCN(c3ccc(F)cn3)CC2=O)cc1C", "INHIBITION": 11.2},
      {"smiles": "CCN(C(C)=O)C(c1ccc(Cl)cc1)c1ccccn1", "note": "(centres undefined)", "INHIBITION": 33.7},
      {"smiles": "CN(Cc1csc(-c2ccccc2)n1)C(=O)CCNS(C)(=O)=O", "INHIBITION": -47.9},
      {"smiles": "CCCc1nc(N2CCN(CC)CC2)c2c(n1)c(C)nn2CC", "INHIBITION": 33.5},
      {"smiles": "Cc1cn2nc(N3CCCC3Cn3cccn3)sc2n1", "note": "(centres undefined)", "INHIBITION": -12.1},
      {"smiles": "Cn1cc(CN2C[C@@H]3CCCO[C@@H]3[C@H](NC(=O)CC3CC3)C2)cn1", "INHIBITION": 11.4},
      {"smiles": "COCC[C@]1(O)CCN(C(=O)CCn2c(C)cccc2=O)C[C@H]1C", "INHIBITION": 1.94},
      {"smiles": "CN(Cc1cnc(N)nc1)C(=O)c1coc(COc2ccccc2)n1", "INHIBITION": 27.6},
      {"smiles": "CCc1ccc(NC(=O)N2C[C@@H]3C[C@H](C(=O)NC)[C@H](C2)O3)cc1", "INHIBITION": 15},
      {"smiles": "C[C@]1(O)CN(Cc2ncc[nH]2)CC[C@@H]1Oc1cccc(F)c1", "INHIBITION": 61.9},
      {"smiles": "NC(=O)C1CCCN(c2ccc(CNC(=O)c3cc[nH]n3)cc2)C1", "note": "(centres undefined)", "INHIBITION": -25.8},
      {"smiles": "COCCCC1CCCCN1C(=O)c1ccc(SCCO)cc1", "note": "(centres undefined)", "INHIBITION": 52.6},
      {"smiles": "CS(=O)(=O)c1cc(Cl)cnc1C1CCCN(C(=O)C2CCOCC2)C1", "note": "(centres undefined)", "INHIBITION": 30.65},
      {"smiles": "COCCC(=O)N(C)Cc1nc(C(F)(F)F)cs1", "INHIBITION": -26.8},
      {"smiles": "FC(F)(F)COCCN1CCN(c2ccc3nncn3n2)CC1", "INHIBITION": 38.8},
      {"smiles": "Cc1nc(C)c(C(=O)N2Cc3ccccc3OCC2Cn2ccnc2)o1", "note": "(centres undefined)", "INHIBITION": 25.8},
      {"smiles": "CCCOc1ccc(CC2=NC(C)(CO)CO2)cc1", "note": "(centres undefined)", "INHIBITION": 58.3},
      {"smiles": "O=C1NCCCCC1NC(=O)N1CCCc2cc(F)ccc21", "note": "(centres undefined)", "INHIBITION": 58.9},
      {"smiles": "Cc1nc(CC(=O)N2CCCC2Cn2cccn2)cs1", "note": "(centres undefined)", "INHIBITION": 19.4},
      {"smiles": "CCNc1ncc(C(=O)NC2CCSC2)cn1", "note": "(centres undefined)", "INHIBITION": 37.7},
      {"smiles": "O=S(=O)(N1CCOCC1)N1CCC(Oc2cnccn2)CC1", "INHIBITION": 32.8},
      {"smiles": "Cc1nc(Nc2cnccn2)cc(C2CCN(CCO)C2)n1", "note": "(centres undefined)", "INHIBITION": 23.2},
      {"smiles": "COc1ccc2c(C(=O)N(C)C)cc(-c3cnc(N)nc3)nc2c1", "INHIBITION": 15.7},
      {"smiles": "Cc1cc(NCCS(C)(=O)=O)nc2cc3c(cc12)CCC3", "INHIBITION": 41.5},
      {"smiles": "Cc1ccsc1CN1CCC(n2cc(C(O)c3ccccc3)nn2)CC1", "note": "(centres undefined)", "INHIBITION": 72.1},
      {"smiles": "CCCc1nnsc1C(=O)NCC(O)c1ccoc1", "note": "(centres undefined)", "INHIBITION": 15.5},
      {"smiles": "COCCN1CCC2(COCc3c(C)nc(N4CCOCC4)nc32)C1", "note": "(centres undefined)", "INHIBITION": -24.8},
      {"smiles": "Cc1cnn(C2CCCN(C(=O)c3ccc4c(c3)CCC4)C2)c1", "note": "(centres undefined)", "INHIBITION": 40.2},
      {"smiles": "c1ccc(-c2nc(CCNCc3ccccn3)co2)cc1", "INHIBITION": 34.4},
      {"smiles": "Cc1noc(C(C)N2CCN(c3ncnc4ccccc34)CC2)n1", "note": "(centres undefined)", "INHIBITION": 51.3},
      {"smiles": "Cc1ccc(CN2CC3(CCN(C(=O)c4cscn4)C3)C2)s1", "INHIBITION": 35.1},
      {"smiles": "c1ncn(CC2CCCN(Cc3nc(-c4ccoc4)no3)C2)n1", "note": "(centres undefined)", "INHIBITION": -34},
      {"smiles": "CCn1ccnc1CN1CCN(CC(O)c2ccc(OC)cc2)CC1", "note": "(centres undefined)", "INHIBITION": 0.8},
      {"smiles": "CO[C@H]1CN(C(=O)OC(C)(C)C)CC1NCc1ccn(C)c1", "note": "(some centres undefined)", "INHIBITION": 39.6},
      {"smiles": "COC(=O)c1ccc(CN(C)C(=O)c2cnsn2)cc1", "INHIBITION": 64.1},
      {"smiles": "Cc1nn(C)c2nc(N3CCNC(=O)C3C(C)C)sc12", "note": "(centres undefined)", "INHIBITION": -47.5},
      {"smiles": "CCOC(=O)c1cnn(-c2cc(Oc3ccccc3)ncn2)c1N", "INHIBITION": -10.9},
      {"smiles": "CN(C)CCn1c2c(ccc1=O)CC(NCc1cccnc1)CC2", "note": "(centres undefined)", "INHIBITION": 34.9},
      {"smiles": "CN1CCC2(Cc3ccccc3CN(C(=O)c3ccc(Cl)cc3)C2)C1", "note": "(centres undefined)", "INHIBITION": -17.2},
      {"smiles": "O=C(Cn1cccn1)Nc1ccc(N2CCOCC2)cc1", "INHIBITION": 68.9},
      {"smiles": "COCCN1CC=C(c2cccc(OC)c2)CC1", "INHIBITION": -6.72},
      {"smiles": "Cc1cc(=O)[nH]c(-n2nc(C)c(CCC(=O)NCc3ccco3)c2C)n1", "INHIBITION": 6.09},
      {"smiles": "COCCN1C(=O)CC[C@@H]2[C@H]1CCN2Cc1cccc(C#N)c1", "INHIBITION": 27.6},
      {"smiles": "O=C1N(Cc2ccc(F)cc2)CCCC12CCN(C1CCSCC1)C2", "note": "(centres undefined)", "INHIBITION": 33.3},
      {"smiles": "CN(CCOc1ccccc1)C(=O)Nc1cccn(C)c1=O", "INHIBITION": 82.4},
      {"smiles": "Cc1ncc(C(=O)NCCNc2ncnc3sccc23)s1", "INHIBITION": 77.1},
      {"smiles": "CN(C)C(=O)[C@@H]1C[C@@H]2CCN(C3CCOCC3)C[C@@H]2O1", "INHIBITION": 14.5},
      {"smiles": "Cc1ccccc1C1(C(=O)NCCN2CCCC2)CCOCC1", "INHIBITION": 44.8},
      {"smiles": "Cc1cc(C)cc(CCC(=O)N2CCN(c3cc(C)nc(N)n3)CC2)c1", "INHIBITION": 80.5},
      {"smiles": "CCCOC(=O)N1CCCC(c2nnc(CN3CCOCC3)n2C)C1", "note": "(centres undefined)", "INHIBITION": 31.2},
      {"smiles": "Cc1nc(-c2ccsc2)ccc1C(=O)NCC(C)N1CCOCC1", "note": "(centres undefined)", "INHIBITION": -24.275},
      {"smiles": "COc1ccc(NC(=O)CCn2nc(-c3cccs3)oc2=O)cc1OC", "INHIBITION": -22.9},
      {"smiles": "CC(C)c1ncc2c(n1)CN(c1ncnc3[nH]ccc13)CC2", "INHIBITION": 63.4},
      {"smiles": "CN(C)C(=O)C1SCCc2ccccc21", "note": "(centres undefined)", "INHIBITION": 38.9},
      {"smiles": "Cn1ccnc1CNC(=O)CCc1cccc(F)c1", "INHIBITION": -0.35},
      {"smiles": "COc1ccc(COCC(=O)NC2CCc3nc(C)cn3C2)cc1", "note": "(centres undefined)", "INHIBITION": 21.7},
      {"smiles": "O=C(c1ccco1)N1CCCC1C1CCN(Cc2ccccc2)CC1", "note": "(centres undefined)", "INHIBITION": 21.3},
      {"smiles": "O=C(O)c1csc(NCCc2ccccc2)n1", "INHIBITION": 34.2},
      {"smiles": "CN1CC(=O)N(c2ccsc2)CC12CCN(S(C)(=O)=O)C2", "note": "(centres undefined)", "INHIBITION": -12.2}
    ]}
  ]
}
